A selection: hits, their analogues and other compounds. The true share with any hit is near 4%.
Mtb betalactam: beta-lactam sensitization of Mtb H37Rv, H37Rv; M. tuberculosis H37Rv growth with meropenem, percent inhibition; inhibition, % at 25 µM; 330,000 tested, 0.27% active; AID 434955, 2010; call rule not given here;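 further: growth measured after seven days incubation then overnight dye step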
RecA intein inh: Mtb RecA intein splicing inhibitors, primary screen, biochemical, fluorescence, HTS. 290,000 tested, 0.75% active. inhibition, % (test concentration not listed). cell-free RecA intein splicing. AID 2221, 2009. Protein RecA (Mycobacterium tuberculosis (strain ATCC 25618 / H37Rv)), P9WHJ3; in the data active means inhibition above about 30%
UGM FP inh: M. tuberculosis UGM enzyme inhibitors, primary screen, biochemical, fluorescence polarization, single point; 320,000 tested, 0.06% active; purified UGM, fluorescence polarization probe displacement; inhibition, % at 10 µM; UDP-galactopyranose mutase (Mycobacterium tuberculosis (strain ATCC 25618 / H37Rv)), …; in the data active means inhibition above about 10%, passing the limit was not always enough
Rv3671c inh: Rv3671c serine protease inhibitors, primary screen, biochemical, fluorescence polarization, M. tuberculosis H37Rv. P9WHR9. 320,000 tested, 0.048% active. inhibition, % at 5.96 µM; in the data active means inhibition above about 38%;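 further: extracellular domain of Rv3671c used as enzyme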
Target sequence (P9WHR9 whole entry, looked up, the tested form may be a part): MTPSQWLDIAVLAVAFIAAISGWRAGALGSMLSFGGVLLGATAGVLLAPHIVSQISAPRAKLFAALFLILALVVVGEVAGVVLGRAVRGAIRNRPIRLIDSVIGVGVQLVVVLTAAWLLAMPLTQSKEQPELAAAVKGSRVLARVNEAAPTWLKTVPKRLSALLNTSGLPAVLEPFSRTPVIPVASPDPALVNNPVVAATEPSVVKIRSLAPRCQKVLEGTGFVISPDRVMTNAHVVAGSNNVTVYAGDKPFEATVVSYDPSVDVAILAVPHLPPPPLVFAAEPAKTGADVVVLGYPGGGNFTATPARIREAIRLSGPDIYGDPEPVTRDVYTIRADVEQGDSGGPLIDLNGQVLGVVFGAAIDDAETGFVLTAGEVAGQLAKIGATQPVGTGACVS
FBA Mtb inh: Mtb FBA enzyme inhibitors, primary screen, biochemical, fluorescence, strain H37Rv | Fructose-bisphosphate aldolase (Mycobacterium tuberculosis (strain ATCC 25618 / H37Rv)), … | purified M. tuberculosis FBA, fluorescence read-out | inhibition, % at 1 µM | 360,000 tested, 2.3% active; in the data active means inhibition above about 27%
GDH-TPI inh: GDH-TPI coupling enzyme inhibitors, primary screen, artefact control for M. tuberculosis FBA inhibitor project, biochemical, absorbance, full deck; GDH-TPI coupled enzyme counterscreen, NADH absorbance; inhibition, % at 4.8 µM; 360,000 tested, 1.2% active; in the data active means inhibition above about 30%
Each line names hits and unclear results; the compound was inactive in the other large screens.

c1ccc2c3c(cc(N4CCOCC4)c2c1)OC1(N2CCOCC2)CCCCC1O3 (stereo not given)	FBA Mtb inh 89.5
CC(Cc1ccco1)NC(=O)c1ccc(C(F)(F)F)cc1 (stereo not given)	none (no result: RecA intein inh)
COc1ccc(/C=C(\NC(=O)c2cccs2)C(=O)Nc2ccccc2C)cc1OC	GDH-TPI inh 38.3
CC(C)(C)C(=O)Nc1nnc(SCC(=O)NC2CCCCC2)s1	none
CCOC(=O)C(=CNc1ccccc1N1CCOCC1)C(=O)OCC	GDH-TPI inh 50
CC(C)C[C@H](N)c1nnc(S(=O)(=O)Cc2ccc(F)cc2)o1	RecA intein inh 34
CCc1nc(Nc2ccc3c(c2)OCO3)c2oc3ccccc3c2n1	none
O=C(Cc1ccc2cccnc2c1)c1ccc(O)cc1O	GDH-TPI inh 52
O=C1NC(=O)/C(=C/c2ccccc2OCc2ccccc2)S1	GDH-TPI inh 31.7
COC(=O)c1c(N)n(CCCN2CCOCC2)c2nc3ccccc3nc12	FBA Mtb inh 157.8
O=C1c2ccccc2[C@@H]2C[C@@H](O)[C@H](Nc3cccc(Cl)n3)CCN12	none (no result: Mtb betalactam, RecA intein inh, UGM FP inh, Rv3671c inh)
Cc1ccc(NC(=O)CC2(CC(=O)O)CCCC2)c(C)c1	none
COc1ccc(C(=O)/C=C/c2ccc(O)cc2)c2c1CC(O)C(C)(C)O2 (stereo not given)	GDH-TPI inh 33 (no result: RecA intein inh, UGM FP inh)
Clc1cnc(Nc2cccnc2)c(Cl)c1	none
CC(C)n1c(=O)c2ccccc2n1Cc1cn(Cc2cccs2)nn1	FBA Mtb inh 152 (no result: Mtb betalactam, RecA intein inh, UGM FP inh, Rv3671c inh, GDH-TPI inh)
COc1ccc2c(c1)c(C(=O)N/N=C/c1ccc(O)c(O)c1)c(C)n2C	GDH-TPI inh 44
C/C(=N\Nc1c([N+](=O)[O-])c(C)nn1C)c1ccc(F)cc1F	GDH-TPI inh 33
CN(C)CCCN(C(=O)/C=C/c1cccs1)c1nc2c(F)cccc2s1	GDH-TPI inh 37 (no result: Mtb betalactam, UGM FP inh, Rv3671c inh)
Cc1ccc(-c2ccc(/C=C(\C#N)C(=O)Nc3cc(C)nn3-c3ccccc3)o2)cc1	UGM FP inh 48 (no result: FBA Mtb inh, GDH-TPI inh)
O=c1[nH]c2c(oc3ccccc32)c(=O)n1Cc1ccccc1	none (no result: Rv3671c inh)
O=c1cc(/C=C/c2ccccc2)oc2ccccc12	GDH-TPI inh 32 (no result: RecA intein inh)
NCCSC1CC(=O)N(c2ccc(Cl)c(Cl)c2)C1=O (stereo not given)	FBA Mtb inh 47
O=C(NCC(=O)N1CCCC1)c1ccc(Cl)cc1	none
CSc1ccc(/C=C(/NC(=O)c2ccco2)C(=O)NCc2ccco2)cc1	GDH-TPI inh 41.2 (no result: Rv3671c inh)
COCCOC(=O)N1CCCCC1c1cc(C(=O)NCc2ccc(Cl)c(Cl)c2)no1 (stereo not given)	none (no result: Mtb betalactam, RecA intein inh, UGM FP inh, Rv3671c inh)
CC(C)(C)n1nnnc1C(c1cc2cc3c(cc2[nH]c1=O)OCCO3)N1CCSCC1 (stereo not given)	FBA Mtb inh 33.7
CCCn1c(-c2ccc[nH]c2=O)nc2cc(C)c(C)cc21	FBA Mtb inh 115.3
C=CCNc1nc(N)c(C(=C(C#N)C#N)c2ccc(Br)cc2)s1	FBA Mtb inh 125.9
COc1cc(-c2nc3ccccc3s2)ccc1O	FBA Mtb inh 150
Clc1ccc(-c2nc3cnccn3c2NC2CCCC2)cc1	none
CC(C)(C)N1C(=O)NC(=O)/C(=C\c2ccc3c(c2)CCN3CCCCl)C1=O	GDH-TPI inh 32
CC(=C\C(=O)O)/C(=C\c1cccc2ccccc12)C(=O)O	GDH-TPI inh 31.2
CSCC[C@H](NC(=O)c1ccc2ccccc2c1)C(=O)N1CCC2(CC1)NCCc1[nH]cnc12	none
COC(=O)c1ccc(COc2ccc(/C=C(\C#N)c3nc4ccccc4[nH]3)cc2OC)o1	GDH-TPI inh 32
Cc1ccc(NC(=O)C2CC(=O)N/C(=N/N=C/c3ccco3)S2)cc1 (stereo not given)	GDH-TPI inh 44
COc1cc(N)c2ncsc2c1	none (no result: Mtb betalactam, RecA intein inh, UGM FP inh, Rv3671c inh)
CN(C)C=Nc1ccc(Cl)c(Cl)c1	none
Cc1ccsc1C(=O)OCC(=O)c1cc(C)n(C)c1C	FBA Mtb inh 114 (no result: RecA intein inh)
CC(C)Oc1ccc(F)cc1-c1cc(C(=O)N2CCc3ccccc3C2)[nH]n1	none (no result: Mtb betalactam, RecA intein inh, UGM FP inh, Rv3671c inh)
COc1ccc(C(Sc2ccccc2)c2ccccc2)cc1OC (stereo not given)	none
O=C(c1cc(Cl)nc2ccccc12)N1CCCCC1	none
CC(=O)N1CCc2c(sc(NC(=O)C3CC3)c2-c2nc3ccccc3s2)C1	RecA intein inh 30
CC(=O)OC[C@H]1O[C@@H](Oc2cc3ccc(=O)oc3cc2OC(C)=O)[C@H](OC(C)=O)[C@@H](OC(C)=O)[C@@H]1OC(C)=O	FBA Mtb inh active (no result: Mtb betalactam, RecA intein inh, UGM FP inh, Rv3671c inh)
Cc1ccc(/C=C/c2nnc(-c3cccs3)o2)cc1	none
CC(Oc1cc2oc(=O)c3c(c2cc1Cl)CCCC3)C(=O)NCc1cccnc1 (stereo not given)	none
CC(OCC(O)CN1CCN(S(=O)(=O)c2ccc(Cl)cc2)CC1)c1ccc(Cl)cc1 (stereo not given)	none (no result: Mtb betalactam, RecA intein inh, UGM FP inh, Rv3671c inh)
CCCCNc1ccc2nsnc2c1[N+](=O)[O-]	none
CC(C)CC(=O)Nc1ccc(-c2nc3ccccc3c(=O)o2)cc1	none
Cc1ccc(-c2cc(-c3ccccc3)c3c(N)c(S(C)(=O)=O)sc3n2)cc1	none (no result: RecA intein inh)
CCN(CC)C(=O)C1=C(C)N(CCCOC)C(=O)C(CC(=O)NCc2ccco2)C1 (stereo not given)	none (no result: Mtb betalactam, RecA intein inh, UGM FP inh, Rv3671c inh)
CC(C)C(=O)Nc1nc(-c2ccc(S(=O)(=O)N3CCOCC3)cc2)cs1	FBA Mtb inh 59
CC1=CC(=O)C2=C(C)CCC3C(C)C(=O)OC3C12 (stereo not given)	none (no result: Mtb betalactam, RecA intein inh, UGM FP inh, Rv3671c inh)
Cc1ccc(S[C@@H](CCN2CC[C@H](C)CCC2=O)c2ccccc2)cc1	RecA intein inh 30
Cc1cc(-c2nc3ccccc3s2)ccc1N	FBA Mtb inh active, GDH-TPI inh 37 (no result: Mtb betalactam, RecA intein inh, UGM FP inh, Rv3671c inh)
COc1cc(CNC(=O)c2cc(-c3ccc(F)cc3OC)n[nH]2)cc(OC)c1	none (no result: Mtb betalactam, RecA intein inh, UGM FP inh, Rv3671c inh)
Cc1cccc2sc(N(CCN(C)C)C(=O)/C=C/c3cccs3)nc12	none
COc1ccc(-c2cc(=NCCCCCC(=O)O)c3cc(C)ccc3o2)cc1	GDH-TPI inh 50 (no result: Mtb betalactam, UGM FP inh, Rv3671c inh, FBA Mtb inh)
COc1ccc(-c2c(C#Cc3ccsc3)c3ccccc3n2C)cc1	none
CC(=O)NC(C)(c1ccccc1)c1nc(-c2cccc(C(F)(F)F)c2)cs1 (stereo not given)	none (no result: Mtb betalactam, RecA intein inh, UGM FP inh, Rv3671c inh)
O=C(N/N=C/c1ccc2c(c1)OCCO2)c1ccncc1	none
O=C(O)Cn1cc(C(=O)c2ccco2)c2ccccc21	Mtb betalactam inconclusive, GDH-TPI inh 32
COc1ccc(/C=C/C(=O)Nc2ccc(-n3nncc3-c3ccc(OC)c(OC)c3)cc2)cc1OC	GDH-TPI inh 36
CSc1nc(=S)c2[nH]c(=S)[nH]c2[nH]1	GDH-TPI inh 33 (no result: Rv3671c inh)

Assay outcomes as filed in PubChem.
